Measured values from PubChem BioAssay (NCATS).
Results filed as inconclusive are left out. Active and inactive are the calls of the source. Unless noted, the call rests on the fitted dose curve; in most records, active means well fitted curve in the direction sought with a large enough effect; inconclusive means small, poorly fitted or top-dose-only effect, or another doubt; inactive means no such curve, though single readings can be large; an effect the other way counts as inactive or inconclusive.

Key:
[1] = qHTS to identify inhibitors of the type 1 interferon - major histocompatibility complex class I in skeletal muscle: primary screen against the NCATS Pharmaceutical Collection (AID 1347407);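 further: luminescence of HiBiT knocked into endogenous HLA-B as interferon-induced MHC class I level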
How it was run: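 Compounds […] were added to CRISPR-engineered HLA-B-HiBiT C25cl48 human myoblasts with 4.0 ng/ml IFN-beta. After 24 hrs at 37 C, cells were lysed and HiBiT luminescence measured.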

[2] = target: Protein phosphatase 1D (Homo sapiens) (UniProt O15297); experiment: RapidFire Mass Spectrometry qHTS Assay for Modulators of WT P53-Induced Phosphatase 1 (WIP1) (AID 1347424);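 further: amount of dephosphorylated VEPPL-S-QETFS peptide product formed by WIP1; series mostly up to about 63 µM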
Sequence of Protein phosphatase 1D (Homo sapiens) (O15297 whole entry, looked up): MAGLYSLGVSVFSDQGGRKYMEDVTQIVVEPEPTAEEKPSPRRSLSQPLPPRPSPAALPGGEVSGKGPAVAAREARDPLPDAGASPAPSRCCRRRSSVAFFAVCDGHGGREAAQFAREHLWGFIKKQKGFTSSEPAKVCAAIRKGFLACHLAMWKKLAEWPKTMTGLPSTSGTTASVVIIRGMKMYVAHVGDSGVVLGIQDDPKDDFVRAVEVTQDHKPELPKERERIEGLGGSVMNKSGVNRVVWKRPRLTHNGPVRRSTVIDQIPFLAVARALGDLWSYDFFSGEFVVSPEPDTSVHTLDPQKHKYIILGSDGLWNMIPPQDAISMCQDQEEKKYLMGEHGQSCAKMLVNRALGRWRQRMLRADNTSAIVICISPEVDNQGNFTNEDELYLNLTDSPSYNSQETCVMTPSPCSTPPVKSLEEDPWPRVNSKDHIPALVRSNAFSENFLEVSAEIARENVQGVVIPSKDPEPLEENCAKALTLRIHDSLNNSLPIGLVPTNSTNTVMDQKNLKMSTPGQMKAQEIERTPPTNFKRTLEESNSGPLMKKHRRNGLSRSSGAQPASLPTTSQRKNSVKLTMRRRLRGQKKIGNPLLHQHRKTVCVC
How it was run: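 10 nM WIP1 + cpd, 1 h RT; + 2 uM VEPPL-pS-QETFS, 5 min RT; stop 0.5% formic acid; labelled product standard 1 uM; RapidFire MS. Buffer 50 mM Tris pH 7.5, 30 mM MgCl2, 1 mM TCEP.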

[3] = target: Protein phosphatase 1D (Homo sapiens) (UniProt O15297); experiment: Rhodamine-PBP qHTS Assay for Modulators of WT P53-Induced Phosphatase 1 (WIP1) (AID 1347425)
How it was run: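 5 nM WIP1 + 10 uM Rh-PBP, 50 mM Tris pH 7.5, 30 mM MgCl2, 1 mM TCEP, 0.1 mM EGTA, BSA; cpds pinned, 1 hr RT; + 10 uM phosphopeptide; fluorescence 1-min reads x 11 min; delta = f1 - f0.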

[4] = Primary qHTS for inhibitors of SARS-S pseudo-typed particle cell entry (AID 1479145; calls by dose curve; further: nearly all actives have a fitted effect of over 45% in size)
[5] = Primary qHTS for Huh7 cytotoxicity: counterscreen for inhibitors of MERS-S pseudotyped particle cell entry (AID 1479147; calls by dose curve)
[6] = Primary qHTS for inhibitors of MERS-S pseudo-typed particle cell entry (AID 1479149; calls by dose curve; further: nearly all actives have a fitted effect of over 60% in size)
[7] = Primary qHTS for Vero E6 cytotoxicity: counterscreen for inhibitors of SARS-S pseudo-typed particle cell entry (AID 1479150; calls by dose curve)
[8] = Primary qHTS for inhibitors of La Crosse Virus (LACV) - induced cell death in SH-SY5Y cells (AID 1508616);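 further: top concentration of the series differs between compounds; higher means more rescue of cells from virus-induced death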
How it was run: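 Luminescent ATP readout (ATPLite 1step, 5 min room temperature) measured rescue from LACV-induced death after 6 days of infection at 0.01 MOI; normalized to infected DMSO wells and uninfected DMSO wells.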

[9] = target: Calcium and integrin-binding protein 1 (Homo sapiens) (UniProt Q99828); experiment: Primary qHTS for Identification of Calcium Integrin Binding Protein 1 (CIB1) Competitor (AID 1508620);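 further: GST tagged CIB1 binding a fluorescein labelled alphaIIb integrin peptide tracer; top concentration of the series differs between compounds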
Sequence of Calcium and integrin-binding protein 1 (Homo sapiens) (Q99828 whole entry, looked up): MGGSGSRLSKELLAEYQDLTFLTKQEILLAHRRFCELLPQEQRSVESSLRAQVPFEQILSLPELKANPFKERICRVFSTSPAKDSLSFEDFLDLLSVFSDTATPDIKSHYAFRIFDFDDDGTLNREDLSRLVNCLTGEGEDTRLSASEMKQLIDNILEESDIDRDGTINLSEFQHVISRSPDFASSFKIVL
How it was run: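 CIB1-GST (1 uM final) and compound incubated 15 min at room temperature before adding FITC-alphaIIb peptide tracer (100 nM final). Competition for binding read by fluorescence polarization (ex 480, em 540) after another 15 min at room temperature.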

[10] = qHTS for inhibitors of adenylyl cyclases using a fission yeast platform: a pilot screen against the NCATS LOPAC library (AID 1347410)
How it was run: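 GFP from fbp1-GFP reporter, read by Acumen laser cytometry, indicates AC inhibition in fission yeast expressing AC9, GNAS and PDE4D2. Cells grown 18 h in the dark at 30C with compounds, final up to 57 uM.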

[11] = Validation qHTS assay for inhibitors of Activation Induced Cytidine Deaminase (AID): UDG Counterscreen signal (AID 1347427)
How it was run: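 Counterscreen read of UDG activity (2 U/mL, 4/3x) in the FRET deamination format with AID (1 uM, 4/3x), DJC20/DJC23 substrates (250 nM, 4x), 4 h at room temperature. NaOH stop, fluorescence at 560 ex/665 em.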

[12] = target: Single-stranded DNA cytosine deaminase (Homo sapiens) (UniProt Q9GZX7); experiment: Validation qHTS assay for inhibitors of Activation Induced Cytidine Deaminase (AID): AID signal (AID 1347429)
Sequence of Single-stranded DNA cytosine deaminase (Homo sapiens) (Q9GZX7 whole entry, looked up): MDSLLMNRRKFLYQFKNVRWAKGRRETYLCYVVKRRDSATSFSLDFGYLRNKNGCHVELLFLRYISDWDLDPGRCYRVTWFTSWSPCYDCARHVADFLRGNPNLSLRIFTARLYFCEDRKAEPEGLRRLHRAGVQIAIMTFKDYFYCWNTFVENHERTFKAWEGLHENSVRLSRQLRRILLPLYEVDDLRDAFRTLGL
How it was run: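 AID and UDG were combined and compounds added at final up to 114 uM, then DJC20/DJC23 FRET substrate was added for 4 hr at room temperature. NaOH was then added for 30 min before fluorescence was read at 540/590 nm.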

[13] = target: Calcium and integrin-binding protein 1 (Homo sapiens) (UniProt Q99828); experiment: Validation qHTS for Identification of Calcium Integrin Binding protein 1 (CIB1) Competitor (AID 1508618)
How it was run: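 Displacement of FITC-alphaIIb peptide (100 nM) from CIB1-GST (1 uM) is monitored by polarization in quantitative HTS format; buffer carries 5 mM CaCl2 and 125 mM NaCl at pH 7.4, incubations are at room temperature.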

[14] = Counterscreen qHTS for small molecule stabilizers of the endoplasmic reticulum resident proteome: GLuc-NoTag assay (AID 1508627);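 further: SH-SY5Y cells given compound then 100 nM thapsigargin to empty ER calcium; series mostly up to about 76 µM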
How it was run: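 Luminescence of Gaussia luciferase secreted into the medium (coelenterazine, 0.07x final, unlysed cells) was the read-out. Human SH-SY5Y neuroblastoma cells constitutively secreting untagged GLuc received compound for 19 h, then 100 nM thapsigargin for 4 h.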

[15] = Confirmatory qHTS for small molecule stabilizers of the endoplasmic reticulum resident proteome: Secreted ER Calcium Modulated Protein (SERCaMP) assay (AID 1508628);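 further: SH-SY5Y cells given compound 16 h then thapsigargin 100 nM for 4 h; series mostly up to about 76 µM; nearly all actives have a fitted effect of over 40% in size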
How it was run: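 We seeded SH-SY5Y-GLuc-SERCaMP cells, added compounds (three concentrations in the primary run, eleven up to 76.6 uM in confirmation), incubated 16 h, depleted ER calcium with thapsigargin, and read luciferase 4 h later.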

Measured: Potency

CC(C)(O)C(Cl)(Cl)Cl
inactive: [1] | [2] | [3] | [4] | [5] | [6] | [7] | [8] | [9]

NC(=O)CN1CCCC1=O
inactive: [1] | [10] | [2] | [3] | [11] | [12] | [5] | [6] | [7] | [13] | [9]

Nc1ccccc1C(=O)OCC(O)CO (stereo not drawn)
inactive: [1] | [2] | [3] | [4] | [5] | [6] | [7] | [9]

CCCC[N+]1(C)[C@@H]2CC(OC(=O)[C@H](CO)c3ccccc3)C[C@H]1[C@@H]1O[C@@H]12 (stereo partly drawn)
inactive: [1] | [2] | [3] | [4] | [5] | [6] | [7] | [8] | [9] | [14] | [15]

O=C1CN2CCOC2(c2ccccc2Cl)c2cc(Cl)ccc2N1 (stereo not drawn)
inactive: [1] | [2] | [3] | [5] | [7] | [8] | [9]

COc1cc(CC(C)N)c(OC)cc1Br (stereo not drawn)
inactive: [1] | [2] | [3] | [8] | [9]

COc1cc(N)c(Cl)cc1C(=O)NC1CN2CCC1CC2 (stereo not drawn)
inactive: [1] | [2] | [3] | [8] | [9]

CCOC(=O)NC(O)C(Cl)(Cl)Cl (stereo not drawn)
inactive: [1] | [2] | [3] | [8] | [9]

CC(C)C(Br)C(=O)NC(N)=O (stereo not drawn)
inactive: [1] | [2] | [3] | [5] | [6] | [7] | [9]

C[C@@H]1CN(C2CCC(C#N)(c3ccc(F)cc3)CC2)CC[C@]1(C(=O)O)c1ccccc1 (stereo partly drawn)
inactive: [1] | [2] | [3] | [5] | [6] | [7] | [8] | [9]

C=CC[C@]1(O)CC[C@H]2[C@@H]3CCC4=CC(=O)CCC4=C3C=C[C@@]21C
inactive: [1] | [2] | [3] | [5] | [7] | [8] | [9]

COc1cc(C[C@@H](C)N)c(OC)cc1C
inactive: [1] | [2] | [3] | [8] | [9]

C[N+]1(CCC(C(N)=O)(c2ccccc2)c2ccccc2)CCCCC1
inactive: [1] | [2] | [3] | [8] | [9]

CN1C(=O)CN=C(c2ccccc2)c2cc(Cl)ccc21
inactive: [1] | [2] | [3] | [8] | [9]

Cc1nc2ccccc2c(=O)n1-c1ccccc1Cl
inactive: [1] | [2] | [3] | [8] | [9]

CCCOC(=O)Cc1ccc(OCC(=O)N(CC)CC)c(OC)c1
inactive: [1] | [2] | [3] | [8] | [9]

CNC(=O)NC(O)C(Cl)(Cl)Cl (stereo not drawn)
inactive: [1] | [2] | [3] | [8] | [9]

Clc1ccc(CO/N=C(\Cn2ccnc2)c2ccc(Cl)cc2Cl)c(Cl)c1
inactive: [1] | [2] | [3] | [5] | [7] | [9]

COc1ccc(OC)c(CC(C)N)c1 (stereo not drawn)
inactive: [1] | [2] | [3] | [8] | [9]

CC(C)NCC(O)c1ccc(N)c(C#N)c1 (stereo not drawn)
inactive: [1] | [2] | [3] | [8] | [9]

CCO[C@H]1O[C@@H]2OC3(C)CC[C@H]4[C@H](C)CC[C@@H]([C@H]1C)[C@@]24OO3
inactive: [1] | [2] | [3] | [8] | [9]

C[C@]12CC[C@H]3[C@@H](CCC4=CC(=O)CC[C@@]43C)[C@@H]1CC[C@@H]2C(=O)O
inactive: [1] | [2] | [3] | [8] | [9]

C=CCN1CC[C@]23CCCC[C@H]2[C@H]1Cc1ccc(O)cc13
inactive: [1] | [2] | [3] | [4] | [5] | [7] | [8] | [9]

Clc1ccc(C(OCCN2CCCCC2)c2ccccc2)cc1 (stereo not drawn)
inactive: [1] | [2] | [3] | [5] | [7] | [8] | [9]

CC(Cc1ccccc1)NCCCCl (stereo not drawn)
inactive: [1] | [2] | [3] | [5] | [6] | [7] | [8] | [9]

CCc1cc(OC)c(C[C@H](C)N)cc1OC
inactive: [1] | [2] | [3] | [8] | [9]

CN(C)CCc1c[nH]c2ccc(O)cc12
inactive: [1] | [2] | [3] | [8]

CC(C(O)c1ccccc1)N(C)C/C=C/c1ccccc1 (stereo not drawn)
inactive: [1] | [2] | [3] | [5] | [7] | [8] | [9]

CC(Cc1ccc2c(c1)OCO2)NO (stereo not drawn)
inactive: [1] | [2] | [3] | [8] | [9]

CCOC(=O)c1ncn2c1CN(C)C(=O)c1c(I)cccc1-2
inactive: [1] | [2] | [3] | [5] | [7] | [8] | [9]

O=C(CCCN1CCC(n2c(=O)[nH]c3ccccc32)CC1)c1ccc(F)cc1
inactive: [1] | [2] | [3] | [5] | [7] | [8]

NCc1cccnc1
inactive: [1] | [2] | [3] | [8] | [9]

O=C(NC(=O)c1c(F)cccc1F)Nc1cc(Cl)c(OC(F)(F)C(F)C(F)(F)F)cc1Cl (stereo not drawn)
inactive: [1] | [2] | [3] | [5] | [7] | [8] | [9]
